Screening results (PubChem)
Compounds with a hit are over-represented: about 1.4% of the library has one in this group of screens.
Polio RdRp inh = inhibitors of poliovirus RNA polymerase binding and polymerization; P03300; poliovirus polymerase elongation, fluorescence polarization; active compounds read low; % elongation, % (compound at 16.7 µg/mL); 150,000 tested, 0.66% active; AID 588519; in the data active = % elongation below about 90%
Mtb MenB inh = inhibitors of Mycobacterium tuberculosis MenB enzyme. inhibition, % (test concentration not listed). MenB enzyme assay, absorbance read-out. 100,000 tested, 0.43% active. AID 540299; in the data active = inhibition above about 21%, passing the limit was not always enough
AID504770 = E. coli YBA685 growth inhibition, screen for V. cholerae RctB inhibitors | 130,000 tested, 0.27% active | AID 504770 | z-score (no concentration beside the values) | E. coli YBA685 rctB-dependent plasmid, OD600 growth, 3 h; active compounds read low; in the data active = z-score below about -2, passing the limit was not always enough
Mtb MbtI inh = inhibitors of Mycobacterium tuberculosis siderophore enzyme MbtI; P9WFX0; purified MbtI enzyme, fluorescence intensity read-out; inhibition, % (no concentration beside the values); 100,000 tested, 0.89% active; in the data active = inhibition mostly above about 56%, no sharp cut-off; inactive = mostly below about 77%
Target sequence (P9WFX0 whole entry, looked up): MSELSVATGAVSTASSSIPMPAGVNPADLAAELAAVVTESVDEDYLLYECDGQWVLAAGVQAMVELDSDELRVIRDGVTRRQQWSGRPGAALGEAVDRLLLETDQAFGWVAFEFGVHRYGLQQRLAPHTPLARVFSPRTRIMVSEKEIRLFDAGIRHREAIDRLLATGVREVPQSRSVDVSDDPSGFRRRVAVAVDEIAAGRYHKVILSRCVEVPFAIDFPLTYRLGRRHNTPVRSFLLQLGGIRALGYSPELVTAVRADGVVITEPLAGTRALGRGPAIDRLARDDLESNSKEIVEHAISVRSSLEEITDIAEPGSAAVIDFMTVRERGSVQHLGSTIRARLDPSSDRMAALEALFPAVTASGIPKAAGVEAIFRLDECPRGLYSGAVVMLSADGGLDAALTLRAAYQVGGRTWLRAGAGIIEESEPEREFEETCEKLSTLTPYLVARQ
* marks the source's active call; other numbers are inactive results; / = no result shown; ! = a repeat was not active.

SMILES	Polio RdRp inh	Mtb MenB inh	AID504770	Mtb MbtI inh
CNC(=O)Oc1c(Br)cc2sc(=O)oc2c1Br	95	9	0.05	100*
S=c1nc(Cc2ccccc2)[nH][nH]1	96	19	-0.35	/
N#CC1=C(SCc2ccccc2)SC(CO)NC1=O (stereo not drawn)	100	38*	0.5	11
CN(C(=S)NCc1ccc2c(c1)OCO2)C1CCS(=O)(=O)C1 (stereo not drawn)	88*	-1	-0.6	84*
S=c1[nH]n(Cc2ccccc2)c(=NCc2ccccc2)s1	95	/	-0.95	65*
CC1=NN(c2cccc(C(=O)O)c2)C(=O)/C1=C/c1ccc(-c2cccc(Cl)c2C)o1	90*	-17	-0.45	38
Cc1cc(NC(=O)NC2CCN(Cc3ccccc3)CC2)c(C(F)(F)F)o1	101	9	-2.1	-5
Cc1ccccc1N1CCN(C(=O)c2c(C)oc3cc4c(C(=O)N5CCN(c6ccccc6C)CC5)c(C)oc4cc23)CC1	103	0	-3.3*	-2
CCOP(=O)(c1ccccc1)c1ccccc1	101	-44	-0.3	-6
COc1cc(NC(=O)C(F)(F)F)c(OC)cc1Br	102	33*	-0.5	-7
CCOc1ccc(C(=O)CSc2nnc(-c3ccco3)c(-c3ccco3)n2)cc1NC(=O)CC	100	62*	1.5	94*
CCC(CC)NC(=O)CSc1nnc(-c2ccc(C)cc2)n1N	78*	-39	-0.5	92
NNC(=O)Cc1nn2c(C3CCCCC3)nnc2s1	99	-20	2.2	70*
O=C(Nc1ccccc1Cl)c1cc2c(s1)CCC2	102	/	-1.5	4
Cc1nc(C(=O)NCC(=O)c2cccc(Cl)c2)c(C(F)(F)F)o1	/	/	-1.2	/
CCc1c(CN2CCN(c3cccc(C)c3C)CC2)csc1C	56*	/	/	/
CN(C)S(=O)(=O)c1ccc2oc(=S)[nH]c2c1	88*	-30	1.3	77
O=C(COC(=O)c1ccccc1Br)c1cc2ccccc2o1	123	-31	-0.05	-9
COc1ccc(-c2cc(C(=O)N3CCC4(CC3)OCCO4)[nH]n2)cc1	102	-16	-0.4	5
Cc1ccccc1N1CC(c2nnc(NC(=O)c3ccco3)s2)CC1=O (stereo not drawn)	82*	/	/	/
COc1ccc(OCCSc2nc3ccccc3n2CC(=O)N2CCOCC2)cc1	107	/	/	/
CS(=O)(=O)/N=C(\NC#N)c1ccccc1	/	/	-0.7	/
Cc1ccc2nc(NCCN3CCOCC3)c3nncn3c2c1	101	-16	-0.15	1
CCCN=C1NN=C(c2cc(C)n(Cc3ccc4c(c3)OCO4)c2C)CS1	108	-9	-1.2	-1
CC(C)C1NC(=O)N(C2CCCCC2)C1=O (stereo not drawn)	/	-13	-0.75	-2
SMILES	Polio RdRp inh	Mtb MenB inh	AID504770	Mtb MbtI inh
CN(Nc1ccccc1)C1=C(C#N)CN(C2CCCCC2)C1=O	102	-15	0.25	/
CO/N=C(\C(=O)NC1C(=O)N2C(C(=O)OCOC(=O)C(C)(C)C)=C(/C=C\c3scnc3C)CSC12)c1csc(N)n1 (stereo not drawn)	100	-1	-0.1	-15
CCOC(=O)c1ccc(NC(=O)NC(C)c2ccc3c(c2)OCO3)cc1 (stereo not drawn)	104	-8	-0.45	15
CC1CCc2c(sc3nc(C(C)C)n4c(SCC(=O)NCc5ccco5)nnc4c23)C1 (stereo not drawn)	103	27*	0.75	5
COc1ccc(CN(CC(=O)NC2CCCC2)C(=O)Cn2nnc(-c3ccc(OC)cc3)n2)cc1	102	33*	0.75	2
O/N=C/c1c(O)ccc2ccccc12	98	32*	-0.05	-49
Cc1ccnc(NS(=O)(=O)c2ccc(NC(=O)c3ccc(C)c(C)c3)cc2)n1	107	/	/	/
COc1ccc(C(=O)NCCn2cc(SCC(=O)Nc3ccccc3)c3ccccc32)cc1	102	-18	-2.5*	-5
COc1ccc(/C=N/n2cn[nH]c2=S)cc1OC	104	-27	-1.1	-13
O=C(CCN1C(=O)NC2(CCCC2)C1=O)NCc1cccs1	100	-6	-0.4	-4
CC(C)CNCCCN1CCOCC1	101	36*	0.55	0
COCCNC(=S)N1CCCN(c2nc3cc(C)ccc3cc2C#N)CC1	102	21*	-0.6	22
O=C(O)CN1CCCCC1	100	31*	0.5	4
Cc1ccc(S(=O)(=O)N2CCCN(C)CC2)cc1	101	/	-3.9*	-9
COc1ccc(-c2n[nH]c(=S)[nH]c2=O)cc1	94	-35	0.3	77*
CN(C)C1(CNCc2cnn(-c3ccccc3)n2)CCCCC1	88*	8	0	-1
CC(C)(C)CC(C)(C)NC(=O)Nc1cccc(Cl)c1	100	-43	0.65	-7
COc1ccc(C2CCCCC2O)cc1OC (stereo not drawn)	104	-9	-0.05	-4
NC1=NN=C(c2ccc3c(c2)OCCO3)CS1	98	15	1.1	16
O=S(=O)(Nc1ccccc1)c1ccc(N2CCCCS2(=O)=O)cc1	99	2	-1.1	-4
O=C(/C=C/c1ccccc1)Oc1nc2ccccc2s1	85*	3	0.3	/
O=C1C=CC(=O)N1c1ccccc1Br	104	/	-3.3*	99*
O=C(Nc1ccccc1)C(=S)N1CCOCC1	82*	-36	1.2	/
COc1cccc(-c2nnc(-c3ccc(NC(=O)C(F)(F)F)cc3)o2)c1	109	-28	0.05	/
Cc1cc(N)c(N)cc1C	100	-17	-0.2	-7
SMILES	Polio RdRp inh	Mtb MenB inh	AID504770	Mtb MbtI inh
O=C1C2C3C=CC(O3)C2C(=O)N1c1ccccc1C(F)(F)F (stereo not drawn)	/	/	-0.75	/
COP1(=S)/C(=C2/N(C)c3ccccc3C2(C)C)C=NN1C (stereo not drawn)	70*	-82	0.65	100*
Cc1[nH]c(=S)sc1CC(=O)NC1CCCCC1C (stereo not drawn)	98	-2	1.7	84*
CCc1ccccc1NC(=O)Cn1c(=O)n(Cc2ccc3c(c2)OCO3)c(=O)c2ccccc21	/	/	-0.05	/
CN(C)C(=O)N1CCN(S(=O)(=O)c2ccccc2)CC1	101	37*	1.4	2
NNC(=O)CC1CCS(=O)(=O)C1 (stereo not drawn)	101	-6	-0.4	9
Cn1ncc(Br)c1N1C(=O)C=CC1=O	/	/	-3*	/
Cn1cc(NC(=O)Nc2ccccc2F)c2ccccc2c1=O	84*	-8	0.55	-32
O=C(Cn1c(=S)[nH]c2ccccc21)c1ccc(-c2ccccc2)cc1	103	-13	1.9	/
Cc1cc(C)c(/C=N/NC(N)=O)c(C)c1/C=N/NC(N)=O	102	2	-3.2*	-14
Cc1nc2c3ccccc3nc(NNC(=O)CCC(=O)N3CCN(c4ccccc4F)CC3)n2n1	92	/	/	/
COc1ccc(/C=C(\C#N)C(N)=S)cc1	104	-56	1.5	20
C/C(=N\NC(=O)c1nc(Cl)c(Cl)c(N)c1Cl)c1cc(O)ccc1O	105	-19	1.4	56*
Cc1ccc(O)c(C(=O)c2cnn3c(=S)[nH]nc3c2)c1	71*	-18	-0.15	43
CCN(CC)c1ccc(/C=C(/C#N)C(=O)NC(C)C)o1	77	-162	-3.4*	4
CC(C)(C)NCc1ccc(-c2ccccc2)o1	100	12	0.05	8
CCn1cc(C(=O)O)c(=O)c2cc(F)c(N3CCNC(C)C3)c(F)c21 (stereo not drawn)	103	0	-3.6*	58
Oc1ccc(NC(=S)Nc2ccc(O)cc2)cc1	106	-4	-0.1	-4
COc1ccc(Cl)cc1NC1=NC2CS(=O)(=O)CC2S1 (stereo not drawn)	99	-17	0.2	63*
